Source: PubChem BioAssay (NCATS)
Values joined by “and” are separate entries in the source; they are usually repeats but may differ in a detail not shown here. Equal entries are not always repeated. Results filed as inconclusive are left out. Active and inactive are the calls of the source. Unless noted, the call rests on the fitted dose curve.
On the % scale 0 is the no-effect control and ±100 the full control effect; potency means the concentration at half of the fitted maximal effect.

Test system: not listed separately
Experiment: qHTS for Inhibitors of the Functional Ribonucleoprotein Complex (vRNP) of Lymphocytic Choriomeningitis Arenaviruses (LCMV): Viability assay - alamar blue signal for LCMV Primary Screen (AID 1347085; calls by dose curve; tested in HEK293 reporter line; further: nearly all actives have a fitted effect of over 80% in size)
Conditions: alamar blue viability counter-screen, LCMV vRNP screen cells; series mostly up to 57.5 µM; activity change, negative = lower viability: at the top concentration
In the case of `Cc1cccc(C)c1NC(=O)C(C)N` (stereo not drawn), the Potency is reported as “inactive”.
For `C#C[C@]1(OC(C)=O)CC[C@H]2[C@@H]3CCC4=C/C(=N/O)CC[C@@H]4[C@H]3CC[C@@]21CC`, the “activity change, negative = lower viability” value was -11.3% (inactive).
For `Oc1ccc(O)cc1`, the Potency was “inactive”.
In the case of `CC(C)c1cc2c(cc1S(=O)(=O)O)[C@@]1(C)CCC[C@@](C)(C(=O)O)[C@@H]1CC2`, the “activity change, negative = lower viability” value is reported as 6.56% (inactive).
For `O=C(O)c1ccccc1Nc1cc(Cl)ccc1C(=O)O`, the “activity change, negative = lower viability” value was 10.8% [at 24.7 µM] (inactive).
For `CCN(CC)CCOc1ccc(Cc2ccccc2)cc1`, the “activity change, negative = lower viability” value was -12.2% (inactive).
With `CN1CC(=O)N2[C@H](c3ccc4c(c3)OCO4)c3[nH]c4ccccc4c3C[C@@H]2C1=O` the “activity change, negative = lower viability” value was 11.8% (inactive).
For `CCCCCCCC/C=C\CCCCCCCCN`, the “activity change, negative = lower viability” value was -1.96% (inactive).
With `CCC(CC)(CC(=O)Nc1cccc(/C=C/c2nc(C3CCC3)cs2)c1)C(=O)O` the “activity change, negative = lower viability” value was 4.53% (inactive).
In the case of `C#CCN(C)Cc1ccccc1`, the Potency is reported as “inactive”.
For `c1ccc(CCNc2nc(-c3ccccc3)cs2)cc1`, the “activity change, negative = lower viability” value was -24.3% (inactive).
For `Cc1ccc(/C(=C\CN2CCCC2)c2ccccn2)cc1`, the Potency was “inactive”.
With `CCCCOC(=O)CCCCCCCCC(=O)OCCCC` the “activity change, negative = lower viability” value was 0.627% (inactive).
With `Oc1cc(O)c2c(c1)O[C@H](c1ccc(O)c(O)c1)[C@H](O)C2` the “activity change, negative = lower viability” value was 6.45% (inactive).
For `Cc1cccc(OCC(O)CNC(C)(C)C)c1C` (stereo not drawn), the “activity change, negative = lower viability” value was -0.752% (inactive).
For `O=C(c1ccc(F)cc1)C1CCN(CCn2c(=S)[nH]c3ccccc3c2=O)CC1`, the “activity change, negative = lower viability” value was 9.74% (inactive).
With `C[N+](C)(C)CCOC(=O)CCC(=O)OCC[N+](C)(C)C` the Potency was “inactive”.
For `C[C@@H]1CCC[C@H](C)N1CCCC(O)(c1ccccc1)c1ccccn1` (stereo partly drawn), the “activity change, negative = lower viability” value was -7.76% (inactive).
For `Nc1ccc2c(c1)CN1C(=O)c3ccccc3C1=N2`, the “activity change, negative = lower viability” value was -0.923% [at 24.7 µM] (inactive).
For `C/C=C(/C(=C/C)c1ccc(O)cc1)c1ccc(O)cc1`, the “activity change, negative = lower viability” value was 6.44% (inactive).
For `N[C@H](C(=O)O)c1ccc(O)cc1`, the “activity change, negative = lower viability” value was 17.7% [at 24.7 µM] (inactive).
With `N/C(=N\N=C\c1ccc(Cl)cc1)N/N=C/c1ccc(Cl)cc1` the “activity change, negative = lower viability” value was 4.74% (inactive).
With `CCCCCCCCCCCCCCCCCCOCC(O)CO` (stereo not drawn) the “activity change, negative = lower viability” value was -73.4% (inactive).
For `O=C(O)CP(=O)(O)O`, the Potency was “inactive”.
In the case of `C=CCc1cc(OC)c(O)c(C(=O)NCCO)c1`, the Potency is reported as “inactive”.
For `C/C=C(/C(=C/C)c1ccc(OC(C)=O)cc1)c1ccc(OC(C)=O)cc1`, the “activity change, negative = lower viability” value was 4.87% (inactive).
In the case of `CN(C)c1ccc(C(=C2C=CC(=[N+](C)C)C=C2)c2ccc(N(C)C)cc2)cc1`, the Potency is reported as 5.62 µM (active) and 3.85 µM (active).
For `C[C@H]1C[C@H]2[C@@H]3CCC4=CC(=O)C=C[C@]4(C)[C@H]3C(=O)C[C@]2(C)[C@@]1(O)C(=O)CO`, the “activity change, negative = lower viability” value was 18.3% (inactive).
For `O=C(CCNNC(=O)c1ccncc1)NCc1ccccc1`, the Potency was “inactive”.
With `NC(N)=NC(=O)c1nc(Cl)c(N)nc1N` the Potency was “inactive”.
For `CCOC(=O)[C@H](CCc1ccccc1)N[C@@H](C)C(=O)N1C(=O)N(C)C[C@H]1C(=O)O`, the “activity change, negative = lower viability” value was -0.0428% (inactive).
With `CCCCCCc1ccc(O)cc1O` the “activity change, negative = lower viability” value was 0.888% (inactive).
With `CC(O)Cn1cnc2c1c(=O)n(C)c(=O)n2C` (stereo not drawn) the “activity change, negative = lower viability” value was 3.21% (inactive).
In the case of `Clc1ccc2c(c1)CCc1cccnc1C2=C1CCNCC1`, the “activity change, negative = lower viability” value is reported as -149% (inactive).
In the case of `COc1ccc2c(c1OC)C(=O)O[C@@H]2[C@H]1c2c(cc3c(c2OC)OCO3)CCN1C`, the Potency is reported as “inactive”.
For `CN1CCOC(c2ccccc2)c2ccccc2C1` (stereo not drawn), the “activity change, negative = lower viability” value was 3.13% (inactive).
For `CCc1ccc(C(=O)C(C)CN2CCCCC2)cc1` (stereo not drawn), the “activity change, negative = lower viability” value was 19.8% (inactive).
For `Cc1nc2sccn2c(=O)c1CCN1CCC(=C(c2ccc(F)cc2)c2ccc(F)cc2)CC1`, the Potency was “inactive”.
In the case of `Cc1ccc(Cl)c(OCC(O)CNC(C)(C)C)c1` (stereo not drawn), the “activity change, negative = lower viability” value is reported as 0.747% (inactive).

Target: Nucleoprotein (Lymphocytic choriomeningitis virus (strain Armstrong)) (UniProt P09992)
Sequence (P09992 whole entry, looked up): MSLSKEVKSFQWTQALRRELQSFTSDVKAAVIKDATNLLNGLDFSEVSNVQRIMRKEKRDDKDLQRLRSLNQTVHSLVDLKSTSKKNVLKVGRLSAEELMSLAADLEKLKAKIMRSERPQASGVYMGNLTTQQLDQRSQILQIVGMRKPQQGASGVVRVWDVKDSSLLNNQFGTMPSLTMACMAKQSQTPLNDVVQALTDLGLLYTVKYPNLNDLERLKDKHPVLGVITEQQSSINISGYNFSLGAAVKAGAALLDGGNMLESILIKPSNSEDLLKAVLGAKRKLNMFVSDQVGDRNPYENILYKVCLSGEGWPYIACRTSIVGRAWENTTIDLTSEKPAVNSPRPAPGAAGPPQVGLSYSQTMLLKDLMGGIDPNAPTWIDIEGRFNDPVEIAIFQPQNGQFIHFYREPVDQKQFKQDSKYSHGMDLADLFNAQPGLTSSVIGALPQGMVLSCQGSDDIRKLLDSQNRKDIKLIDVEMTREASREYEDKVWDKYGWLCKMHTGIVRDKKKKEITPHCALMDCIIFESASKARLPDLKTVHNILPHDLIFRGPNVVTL
Experiment: qHTS for Inhibitors of the Functional Ribonucleoprotein Complex (vRNP) of Lymphocytic Choriomeningitis Arenaviruses (LCMV): LCMV Primary Screen - GLuc reporter signal (AID 1347086); further: nearly all actives have a fitted effect of over 70% in size
Conditions: LCMV minigenome vRNP cell assay, Gaussia luciferase reporter; series mostly up to 57.5 µM; activity change, negative = inhibition: at the top concentration
With `Cc1cccc(C)c1NC(=O)C(C)N` (stereo not drawn) the Potency was “inactive”.
In the case of `C#C[C@]1(OC(C)=O)CC[C@H]2[C@@H]3CCC4=C/C(=N/O)CC[C@@H]4[C@H]3CC[C@@]21CC`, the “activity change, negative = inhibition” value is reported as -3.36% (inactive).
With `Oc1ccc(O)cc1` the Potency was “inactive”.
In the case of `CC(C)c1cc2c(cc1S(=O)(=O)O)[C@@]1(C)CCC[C@@](C)(C(=O)O)[C@@H]1CC2`, the “activity change, negative = inhibition” value is reported as 13.2% (inactive).
In the case of `O=C(O)c1ccccc1Nc1cc(Cl)ccc1C(=O)O`, the “activity change, negative = inhibition” value is reported as 6.72% [at 24.7 µM] (inactive).
In the case of `CCN(CC)CCOc1ccc(Cc2ccccc2)cc1`, the “activity change, negative = inhibition” value is reported as -35.9% (inactive).
In the case of `CN1CC(=O)N2[C@H](c3ccc4c(c3)OCO4)c3[nH]c4ccccc4c3C[C@@H]2C1=O`, the “activity change, negative = inhibition” value is reported as 29.6% (inactive).
In the case of `CCCCCCCC/C=C\CCCCCCCCN`, the “activity change, negative = inhibition” value is reported as 24.7% (inactive).
In the case of `CCC(CC)(CC(=O)Nc1cccc(/C=C/c2nc(C3CCC3)cs2)c1)C(=O)O`, the “activity change, negative = inhibition” value is reported as 17.8% (inactive).
In the case of `C#CCN(C)Cc1ccccc1`, the Potency is reported as “inactive”.
For `c1ccc(CCNc2nc(-c3ccccc3)cs2)cc1`, the “activity change, negative = inhibition” value was -38.4% (inactive).
For `Cc1ccc(/C(=C\CN2CCCC2)c2ccccn2)cc1`, the Potency was “inactive”.
In the case of `CCCCOC(=O)CCCCCCCCC(=O)OCCCC`, the “activity change, negative = inhibition” value is reported as 23.1% (inactive).
For `Oc1cc(O)c2c(c1)O[C@H](c1ccc(O)c(O)c1)[C@H](O)C2`, the “activity change, negative = inhibition” value was 0.587% (inactive).
For `Cc1cccc(OCC(O)CNC(C)(C)C)c1C` (stereo not drawn), the “activity change, negative = inhibition” value was -8.29% (inactive).
With `O=C(c1ccc(F)cc1)C1CCN(CCn2c(=S)[nH]c3ccccc3c2=O)CC1` the “activity change, negative = inhibition” value was -1.36% (inactive).
In the case of `C[N+](C)(C)CCOC(=O)CCC(=O)OCC[N+](C)(C)C`, the Potency is reported as “inactive”.
For `C[C@@H]1CCC[C@H](C)N1CCCC(O)(c1ccccc1)c1ccccn1` (stereo partly drawn), the “activity change, negative = inhibition” value was 5.15% (inactive).
With `Nc1ccc2c(c1)CN1C(=O)c3ccccc3C1=N2` the “activity change, negative = inhibition” value was 10.7% [at 24.7 µM] (inactive).
In the case of `C/C=C(/C(=C/C)c1ccc(O)cc1)c1ccc(O)cc1`, the “activity change, negative = inhibition” value is reported as -19.7% (inactive).
In the case of `N[C@H](C(=O)O)c1ccc(O)cc1`, the “activity change, negative = inhibition” value is reported as 22.2% [at 24.7 µM] (inactive).
For `N/C(=N\N=C\c1ccc(Cl)cc1)N/N=C/c1ccc(Cl)cc1`, the “activity change, negative = inhibition” value was -1.5% (inactive).
For `CCCCCCCCCCCCCCCCCCOCC(O)CO` (stereo not drawn), the “activity change, negative = inhibition” value was -30.3% (inactive).
With `O=C(O)CP(=O)(O)O` the Potency was “inactive”.
In the case of `C=CCc1cc(OC)c(O)c(C(=O)NCCO)c1`, the Potency is reported as “inactive”.
With `C/C=C(/C(=C/C)c1ccc(OC(C)=O)cc1)c1ccc(OC(C)=O)cc1` the “activity change, negative = inhibition” value was -5.62% (inactive).
In the case of `CN(C)c1ccc(C(=C2C=CC(=[N+](C)C)C=C2)c2ccc(N(C)C)cc2)cc1`, the Potency is reported as 1.53 µM (active).
With `C[C@H]1C[C@H]2[C@@H]3CCC4=CC(=O)C=C[C@]4(C)[C@H]3C(=O)C[C@]2(C)[C@@]1(O)C(=O)CO` the “activity change, negative = inhibition” value was 64% (inactive).
In the case of `O=C(CCNNC(=O)c1ccncc1)NCc1ccccc1`, the Potency is reported as “inactive”.
In the case of `NC(N)=NC(=O)c1nc(Cl)c(N)nc1N`, the Potency is reported as “inactive”.
For `CCOC(=O)[C@H](CCc1ccccc1)N[C@@H](C)C(=O)N1C(=O)N(C)C[C@H]1C(=O)O`, the “activity change, negative = inhibition” value was 38.6% (inactive).
With `CCCCCCc1ccc(O)cc1O` the “activity change, negative = inhibition” value was 16.7% (inactive).
In the case of `CC(O)Cn1cnc2c1c(=O)n(C)c(=O)n2C` (stereo not drawn), the “activity change, negative = inhibition” value is reported as -4.03% (inactive).
For `Clc1ccc2c(c1)CCc1cccnc1C2=C1CCNCC1`, the “activity change, negative = inhibition” value was -68.8% (inactive).
In the case of `COc1ccc2c(c1OC)C(=O)O[C@@H]2[C@H]1c2c(cc3c(c2OC)OCO3)CCN1C`, the Potency is reported as “inactive”.
For `CN1CCOC(c2ccccc2)c2ccccc2C1` (stereo not drawn), the “activity change, negative = inhibition” value was -1.15% (inactive).
For `CCc1ccc(C(=O)C(C)CN2CCCCC2)cc1` (stereo not drawn), the “activity change, negative = inhibition” value was 4.23% (inactive).
In the case of `Cc1nc2sccn2c(=O)c1CCN1CCC(=C(c2ccc(F)cc2)c2ccc(F)cc2)CC1`, the Potency is reported as “inactive”.
For `Cc1ccc(Cl)c(OCC(O)CNC(C)(C)C)c1` (stereo not drawn), the “activity change, negative = inhibition” value was 3.77% (inactive).
